# Results from PMC7862700, “An all-to-all approach to the identification of sequence-specific readers for epigenetic DNA modifications on cytosine”.
# Assays:
# Test in all cases: DAPPL (digital affinity profiling via proximity ligation, sequencing); 10 mM Tris-HCl pH 7.5, 50 mM NaCl, 1 mM DTT, 4% glycerol, room temperature, 30 min; GST-TFs on glutathione beads, 16-mer random dsDNA library, 0.1% formaldehyde crosslink after washing; high values mean tight binding
# Conditions in all cases: protein: recombinant; tags: N-terminal GST; dsDNA, one strand shown
# SPIC = biological target: T1, SPIC (Homo sapiens, UniProt Q8N5J4 1-248)
# T1 sequence: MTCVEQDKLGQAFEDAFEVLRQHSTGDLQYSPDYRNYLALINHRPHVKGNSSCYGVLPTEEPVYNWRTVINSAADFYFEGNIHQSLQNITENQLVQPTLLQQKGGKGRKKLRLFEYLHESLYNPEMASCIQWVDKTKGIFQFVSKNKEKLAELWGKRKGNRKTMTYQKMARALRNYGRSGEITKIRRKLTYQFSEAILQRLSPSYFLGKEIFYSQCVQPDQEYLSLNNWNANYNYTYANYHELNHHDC
# How it was run: (§1)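 Pools were built from human transcription factors expressed in yeast as GST fusions, captured on glutathione beads and DNA-barcoded, along with a tag-only sample. Incubation with 200 nmole of a 16-mer random double-stranded DNA library lasted 30 min at room temperature in Tris/NaCl/DTT/glycerol buffer, and was followed by washing, 0.1% formaldehyde crosslinking, proximity ligation, PCR amplification and Illumina NextSeq500 sequencing. Binding signal is the quotient of each hexamer's read frequency for a factor and its frequency for the tag-only sample.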
# ELK1 = biological target: T2, ELK1 (Homo sapiens, UniProt P19419 1-428)
# T2 sequence: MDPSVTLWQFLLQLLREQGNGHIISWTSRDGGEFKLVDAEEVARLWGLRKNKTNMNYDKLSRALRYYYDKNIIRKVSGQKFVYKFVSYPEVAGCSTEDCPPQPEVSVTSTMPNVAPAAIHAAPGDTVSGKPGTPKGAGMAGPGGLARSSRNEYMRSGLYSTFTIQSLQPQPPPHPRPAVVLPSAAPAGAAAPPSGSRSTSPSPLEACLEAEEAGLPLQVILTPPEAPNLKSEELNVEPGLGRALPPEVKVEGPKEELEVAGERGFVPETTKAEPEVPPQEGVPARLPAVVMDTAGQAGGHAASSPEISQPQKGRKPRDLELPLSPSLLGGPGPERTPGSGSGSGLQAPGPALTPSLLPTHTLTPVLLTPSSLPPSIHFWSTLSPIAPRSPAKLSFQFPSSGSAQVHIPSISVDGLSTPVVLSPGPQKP
# How it was run: as §1
# SPI1 = SPI1 (Homo sapiens, UniProt P17947 1-270)
# How it was run: as §1
# ELK3 = biological target: T3, ELK3 (Homo sapiens, UniProt P41970 1-407)
# T3 sequence: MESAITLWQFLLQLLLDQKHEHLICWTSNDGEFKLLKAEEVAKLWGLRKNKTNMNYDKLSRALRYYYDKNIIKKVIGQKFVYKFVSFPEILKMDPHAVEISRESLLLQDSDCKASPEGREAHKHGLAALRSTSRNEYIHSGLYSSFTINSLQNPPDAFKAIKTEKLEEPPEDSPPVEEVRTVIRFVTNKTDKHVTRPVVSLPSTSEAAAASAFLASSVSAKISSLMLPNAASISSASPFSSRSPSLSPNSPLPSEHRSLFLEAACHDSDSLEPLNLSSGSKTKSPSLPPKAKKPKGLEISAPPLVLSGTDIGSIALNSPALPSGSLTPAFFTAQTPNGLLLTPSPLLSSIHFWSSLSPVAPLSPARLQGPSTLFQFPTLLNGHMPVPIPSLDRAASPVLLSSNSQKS
# How it was run: as §1
# ELF4 = ELF4 (Homo sapiens, UniProt Q99607 1-663)
# Sequence of ELF4 (Q99607 whole entry): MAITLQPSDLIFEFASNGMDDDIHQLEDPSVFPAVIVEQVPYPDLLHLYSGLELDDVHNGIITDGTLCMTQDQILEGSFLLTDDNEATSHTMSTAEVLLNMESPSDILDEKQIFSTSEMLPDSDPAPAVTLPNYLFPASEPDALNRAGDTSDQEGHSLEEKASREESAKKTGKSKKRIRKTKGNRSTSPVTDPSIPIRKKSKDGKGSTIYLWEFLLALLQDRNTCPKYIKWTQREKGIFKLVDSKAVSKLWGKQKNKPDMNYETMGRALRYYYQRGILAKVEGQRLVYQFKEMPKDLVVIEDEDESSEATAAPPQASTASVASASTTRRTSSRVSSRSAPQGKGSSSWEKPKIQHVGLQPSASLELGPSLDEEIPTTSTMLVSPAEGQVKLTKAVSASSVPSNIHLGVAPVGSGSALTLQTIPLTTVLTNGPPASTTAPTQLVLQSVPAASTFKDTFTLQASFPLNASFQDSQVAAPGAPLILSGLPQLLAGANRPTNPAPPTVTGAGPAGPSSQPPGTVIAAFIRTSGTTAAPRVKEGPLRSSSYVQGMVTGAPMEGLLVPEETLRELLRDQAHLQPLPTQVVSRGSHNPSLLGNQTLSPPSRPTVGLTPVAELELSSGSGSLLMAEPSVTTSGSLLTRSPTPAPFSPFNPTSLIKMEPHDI
# How it was run: as §1
# ELF3 = biological target: T4, ELF3 (Homo sapiens, UniProt P78545 1-371)
# T4 sequence: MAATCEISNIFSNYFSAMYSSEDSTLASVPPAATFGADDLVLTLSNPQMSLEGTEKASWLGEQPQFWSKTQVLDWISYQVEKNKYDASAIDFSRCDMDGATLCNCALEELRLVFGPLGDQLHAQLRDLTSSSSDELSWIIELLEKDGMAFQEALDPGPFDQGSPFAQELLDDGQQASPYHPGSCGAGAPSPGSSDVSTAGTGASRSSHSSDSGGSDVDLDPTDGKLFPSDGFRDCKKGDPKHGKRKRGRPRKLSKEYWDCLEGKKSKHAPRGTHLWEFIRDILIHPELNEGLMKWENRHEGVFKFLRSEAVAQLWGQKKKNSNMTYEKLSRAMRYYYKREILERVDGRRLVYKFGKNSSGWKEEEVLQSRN
# How it was run: as §1
# SPIB = SPIB (Homo sapiens, UniProt Q01892 1-262)
# Sequence of SPIB (Q01892 whole entry): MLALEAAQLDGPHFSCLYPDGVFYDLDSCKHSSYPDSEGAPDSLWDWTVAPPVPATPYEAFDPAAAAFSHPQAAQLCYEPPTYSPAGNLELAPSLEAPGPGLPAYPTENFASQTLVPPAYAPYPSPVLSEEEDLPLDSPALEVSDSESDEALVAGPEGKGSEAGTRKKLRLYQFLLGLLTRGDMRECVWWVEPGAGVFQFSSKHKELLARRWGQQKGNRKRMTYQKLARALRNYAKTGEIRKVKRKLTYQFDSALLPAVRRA
# How it was run: as §1
sequence,measurement,setting,value
GTGCTG,binding signal,SPIC,"1.05 fold enrichment (6-mer frequency, TF over GST control)"
ATGGGA,binding signal,SPIC,"1.05 fold enrichment (6-mer frequency, TF over GST control)"
GACTCG,binding signal,SPIC,"1.02 fold enrichment (6-mer frequency, TF over GST control)"
ACATGA,binding signal,ELK1,"1.01 fold enrichment (6-mer frequency, TF over GST control)"
same,binding signal,SPI1,"1.01 fold enrichment (6-mer frequency, TF over GST control)"
same,binding signal,ELK3,"1.07 fold enrichment (6-mer frequency, TF over GST control)"
same,binding signal,SPIC,"1.02 fold enrichment (6-mer frequency, TF over GST control)"
same,binding signal,ELF4,"1.04 fold enrichment (6-mer frequency, TF over GST control)"
same,binding signal,ELF3,"1.03 fold enrichment (6-mer frequency, TF over GST control)"
TGCAGA,binding signal,SPIB,"1.03 fold enrichment (6-mer frequency, TF over GST control)"
same,binding signal,SPIC,"1.06 fold enrichment (6-mer frequency, TF over GST control)"
same,binding signal,ELF4,"1 fold enrichment (6-mer frequency, TF over GST control)"
